# Source: PubChem (Broad Institute)
# This is a sample that favours compounds with a hit; in the whole collection about 6.7% have one here.
# Pf Dd2 growth = inhibitors of Plasmodium falciparum Dd2 growth; 2.3% of 94,000 active; AID 1159554; activity change, % at 10 µM; P. falciparum Dd2 growth, SYBR Green, 72 h; active compounds read low; in the data active means activity change below about -80%; inconclusive means no clear call, values can overlap the other calls
# C diff growth = blocks growth of Clostridium difficile. 0.25% of 86,000 active. growth activity, negative = inhibition, % at 16 µg/mL (by protocol). AID 1259249. Clostridium difficile clinical isolate growth, OD600, 24 h; active compounds read low;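 active means mean growth activity at or below -80% and every replicate also at or below -80%; inconclusive means mean at or below -80% but some replicate above -80%; inactive means mean growth activity above -80%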
# T cruzi growth-1 = inhibitors of T. cruzi proliferation; T. cruzi beta-gal in NIH3T3, GalScreen luminescence, 90 h; inhibition, % at 8.34 µM; 5.9% of 77,000 active; AID 624255;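 active means mean inhibition above about 93%, with at least 55% of replicates each passing it, limit read from the data, passing the limit was not always enough; inconclusive means only one of those two conditions holds; inactive means neither condition holds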
# T cruzi growth-2 = blocks T. cruzi growth in NIH3T3 host cells; shares compounds with T cruzi growth-1; T. cruzi beta-gal in NIH3T3, GalScreen luminescence, 90 h; inhibition, % at 8.35 µM; 72% of 5,600 active; AID 651739;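 active means mean replicate inhibition above about 95% and at least 55% of replicates individually reaching it, limit read from the data; inconclusive means only one of the two criteria is met; inactive means neither criterion is met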
# T cruzi growth-3 = inhibitors of T. cruzi proliferation. shares compounds with T cruzi growth-1. T. cruzi beta-gal in NIH3T3, GalScreen luminescence, 90 h. inhibition, % at 2.09 µM. 21% of 5,600 active;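 active means mean inhibition above about 95%, with at least 55% of replicates also reaching it, limit read from the data; inconclusive means meets just one of the two conditions; inactive means meets neither condition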
# 3T3 cytotox = NIH/3T3 (mouse) viability loss; AID 651742; 14% of 5,600 active; cytotoxicity (signal decrease), % at 8.35 µM; NIH/3T3 viability, CellTiter-Glo ATP luminescence, 90 h; shares compounds with T cruzi growth-1;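 active means mean signal decrease across replicates above about 35% based on untreated-well scatter, with enough replicates individually passing, limit read from the data; inconclusive means no rule stated though some were filed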
# 3T3 cytotox 2 = NIH/3T3 (mouse) viability loss. shares compounds with T cruzi growth-1. 56% of 5,600 active. AID 651744. NIH/3T3 viability, CellTiter-Glo ATP luminescence, 90 h. inhibition, % at 24.9 µM;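 active means mean loss of cell viability signal at or above a set limit, and enough replicates individually reaching it; inconclusive means meets only the mean limit or only the replicate share; inactive means meets neither condition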
# Numbers stand for hits; – = inactive; ? = inconclusive; · = not tested or not shown.
SMILES,Pf Dd2 growth,C diff growth,T cruzi growth-1,T cruzi growth-2,T cruzi growth-3,3T3 cytotox,3T3 cytotox 2
COc1ccc(NC(=O)N(C)C[C@@H]2Oc3cc(-c4ccncc4)ccc3S(=O)(=O)N([C@H](C)CO)C[C@@H]2C)cc1,–,–,–,·,·,·,·
C[C@H](CO)N1C[C@H](C)[C@@H](CN(C)C(=O)Nc2ccc(C(F)(F)F)cc2)OCCCC[C@H](C)Oc2ccc(NC(=O)Nc3ccc(C(F)(F)F)cc3)cc2C1=O,–,–,112.0,112.2,109.2,–,–
COc1cccc(S(=O)(=O)N2CCCCN3[C@H](C2)[C@@H](c2ccc(C#CC4CC4)cc2)[C@@H]3CO)c1,–,–,121.2,–,–,–,?
COc1ccccc1NC(=O)N[C@@H]1CC[C@@H](CCNC(=O)Cc2ccccn2)O[C@@H]1CO,–,–,·,·,·,·,·
Cc1ccc(S(=O)(=O)N(C)C[C@@H]2Oc3ccc(NC(=O)Nc4cccc5ccccc45)cc3C(=O)N([C@H](C)CO)C[C@@H]2C)cc1,–,·,–,·,·,·,·
COc1cccc(-c2ccc([C@@H]3[C@@H](CO)N4CCCCN(C(=O)NC(C)C)C[C@@H]34)cc2)c1,–,–,100,102,–,–,?
O=C(C[C@@H]1CC[C@H]2[C@@H](COC[C@H](O)CN2CC2CCOCC2)O1)N1CCOCC1,–,·,–,·,·,·,·
C[C@H](CO)N1C[C@H](C)[C@H](CN(C)Cc2ccccc2)Oc2c(NC(=O)CCCCCC(=O)Nc3ccccc3N)cccc2C1=O,–,–,·,·,·,·,·
C[C@@H]1CCCCO[C@@H](CN(C)S(=O)(=O)c2ccc(Cl)cc2)[C@@H](C)CN([C@@H](C)CO)C(=O)c2cc(NS(=O)(=O)c3ccc(Cl)cc3)ccc2O1,–,–,–,·,·,·,·
O=C(C[C@H]1C[C@@H]2c3cc(NC(=O)CC4CC4)ccc3O[C@@H]2[C@H](CO)O1)NCc1ccc(-c2ccccc2)cc1,–,–,103.7,111.7,–,–,–
C[C@@H]1CN([C@@H](C)CO)S(=O)(=O)c2ccc(C#Cc3ccccn3)cc2O[C@H]1CN(C)Cc1cccc(F)c1,–,–,120.3,96.9,–,–,–
CCCNC(=O)NC[C@H]1[C@@H](c2ccc(C3=CCCC3)cc2)[C@H](CO)N1C(C)=O,–,–,–,·,·,·,·
CCCC#Cc1cnc2c(c1)C(=O)N([C@@H](C)CO)C[C@H](C)[C@H](CN(C)C(=O)c1ccc(F)cc1)O2,–,–,–,·,·,·,·
CCC(=O)N1CC2(C1)[C@H](c1ccc(-c3ccc(F)cc3)cc1)[C@H](CO)N2S(C)(=O)=O,–,–,·,·,·,·,·
O=C(C[C@H]1C[C@H]2c3cc(NC(=O)CC4CC4)ccc3O[C@H]2[C@@H](CO)O1)NCCc1ccccc1,–,–,–,·,·,·,·
C[C@@H]1CN([C@@H](C)CO)C(=O)c2cc(NS(C)(=O)=O)ccc2O[C@@H]1CN(C)Cc1ccc(C(=O)Nc2ccccc2N)cc1,–,–,·,·,·,·,·
C[C@@H]1CCCCO[C@@H](CN(C)S(=O)(=O)c2cccs2)[C@@H](C)CN([C@@H](C)CO)C(=O)c2cc(NS(=O)(=O)c3ccc(Cl)cc3)ccc2O1,–,·,–,·,·,·,·
O=C(NCc1cccc(F)c1)[C@@H]1[C@@H](CO)[C@@H]2Cn3c(cccc3=O)[C@H]1N2,–,–,–,·,·,·,·
C[C@@H]1CCCCO[C@@H](CN(C)Cc2ccc3c(c2)OCO3)[C@H](C)CN([C@@H](C)CO)C(=O)c2cc(NC(=O)c3ccncc3)ccc2O1,–,–,–,·,·,·,·
C[C@@H]1CN([C@H](C)CO)C(=O)c2cc(NS(=O)(=O)c3cn(C)cn3)ccc2O[C@@H](C)CCCCO[C@@H]1CN(C)C(=O)c1ccncc1,–,–,·,·,·,·,·
C[C@@H]1CN([C@@H](C)CO)C(=O)c2cc(NS(=O)(=O)c3cccs3)ccc2O[C@@H](C)CCCCO[C@H]1CN(C)Cc1ccc(C(F)(F)F)cc1,–,–,–,·,·,·,·
C[C@H]1CN([C@@H](C)CO)S(=O)(=O)c2ccc(C#CCN(C)C)cc2O[C@H]1CN(C)S(=O)(=O)c1cccc(F)c1,–,–,·,·,·,·,·
C[C@H](CO)N1C[C@H](C)[C@@H](CN(C)Cc2ccc(C(=O)Nc3ccccc3N)cc2)Oc2ccc(N(C)C)cc2CC1=O,–,–,122,102,–,37,76
CC=Cc1ccc2n(c1=O)C[C@@H]1[C@@H](CO)[C@H](C(=O)N[C@H](C)c3ccccc3)[C@H]2N1Cc1ccccc1 (mixture of isomers),–,–,·,·,·,·,·
N#C[C@@H]1[C@H](c2ccc(C#CCC3CCCC3)cc2)[C@@H](CO)N1C(=O)CN1CCOCC1,–,–,101,106,–,–,82
SMILES,Pf Dd2 growth,C diff growth,T cruzi growth-1,T cruzi growth-2,T cruzi growth-3,3T3 cytotox,3T3 cytotox 2
C[C@@H]1CCCCO[C@@H](CN(C)C(=O)Nc2ccc3c(c2)OCO3)[C@@H](C)CN([C@@H](C)CO)C(=O)c2cc(NC(=O)c3ccccc3)ccc2O1,–,–,·,·,·,·,·
CN1C(=O)c2cc(NS(=O)(=O)c3ccc(F)cc3)ccc2OC[C@@H]2O[C@H](CC(=O)O)CC[C@H]21,–,–,103,–,–,–,–
C[C@@H]1CN([C@H](C)CO)S(=O)(=O)c2ccc(/C=C/c3ccccc3)cc2O[C@H]1CN(C)Cc1ccccc1,–,–,–,·,·,·,·
COc1ccc(C#Cc2ccc3c(c2)[C@@H]2[C@@H](CCN2C(=O)c2cnccn2)[C@@H](CO)N3)cc1,–,–,–,·,·,·,·
COc1cccc(S(=O)(=O)N(C)C[C@@H]2OCc3ccccc3-c3c(n(C)c4ccccc34)C(=O)N([C@@H](C)CO)C[C@H]2C)c1,–,–,–,·,·,·,·
C/C=C/c1ccc([C@@H]2[C@@H](CN(CC)C(=O)CC)N(C(C)=O)[C@H]2CO)cc1,–,–,–,·,·,·,·
C[C@H](CO)N1C[C@H](C)[C@@H](CN(C)S(C)(=O)=O)OCc2ccccc2-c2ccccc2C1=O,–,–,–,·,·,·,·
O=S(=O)(Cc1ccccc1)N1CCCCN2[C@H](CO)[C@H](c3ccc(-c4ccccc4)cc3)[C@@H]2C1,–,–,104,108,–,–,84
CN(C)C(=O)C[C@@H]1CC[C@@H]2[C@@H](COc3ccc(NC(=O)c4ccc(F)c(F)c4)cc3C(=O)N2C)O1,–,–,–,·,·,·,·
CCS(=O)(=O)N1[C@H](CO)[C@H](c2ccc(C3=CCCCC3)cc2)[C@@H]1C#N,–,–,–,·,·,·,·
O=C(C[C@@H]1CC[C@@H]2[C@H](COC[C@H](O)CN2C(=O)C2CCOCC2)O1)NCc1ccncc1,–,–,–,·,·,·,·
CC(C)NC(=O)Nc1ccc2c(c1)C(=O)N([C@@H](C)CO)C[C@@H](C)[C@H](CN(C)C(=O)Nc1ccc(C(F)(F)F)cc1)OCCCC[C@@H](C)O2,–,–,102.2,102.4,–,–,–
C[C@H](CO)N1C[C@H](C)[C@@H](CN(C)C(=O)Nc2ccc(C(F)(F)F)cc2)Oc2ccc(NC(=O)Nc3cccc4ccccc34)cc2C1=O,–,–,–,·,·,·,·
C[C@H](CO)N1C[C@H](C)[C@H](CN(C)Cc2cccnc2)Oc2cc(/C=C/c3ccccc3)ccc2S1(=O)=O,–,–,107,100,97,?,31
